Source: PubChem BioAssay (NCI)
This is part of a sample that, as a whole, favours compounds with a hit. Of some 83,000 tested, about 20% had one in any assay.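 Single-concentration screen, 48 h exposure, 96-well plates. Endpoint: percent growth. Below 10 = active.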 Activity calls are given as the source filed them.

How the values were obtained:
Assay in all cases: NCI-60 one-dose screen, 48 h (100 = growth as untreated, 0 = no growth, -100 = all killed)
Details in all cases: 10 µM unless noted
SK-MEL-2 melanoma = tested on: SK-MEL-2 melanoma
EKVX NSCLC = tested on: EKVX NSCLC
SN12C renal = tested on: SN12C renal
UO-31 renal = tested on: UO-31 renal
TK-10 renal = tested on: TK-10 renal
ACHN renal = tested on: ACHN renal
A498 renal = tested on: A498 renal
CCRF-CEM leukemia = tested on: CCRF-CEM leukemia
MOLT-4 leukemia = tested on: MOLT-4 leukemia
SR leukemia = tested on: SR leukemia
OVCAR-8 ovarian = tested on: OVCAR-8 ovarian
OVCAR-5 ovarian = tested on: OVCAR-5 ovarian
OVCAR-4 ovarian = tested on: OVCAR-4 ovarian
SK-OV-3 ovarian = tested on: SK-OV-3 ovarian
IGROV1 ovarian = tested on: IGROV1 ovarian
OVCAR-3 ovarian = tested on: OVCAR-3 ovarian
HS 578T breast = tested on: HS 578T breast
NCI/ADR-RES ovarian = tested on: NCI/ADR-RES ovarian
RPMI-8226 leukemia = tested on: RPMI-8226 leukemia
CAKI-1 renal = tested on: CAKI-1 renal

Compound	growth (SK-MEL-2 melanoma)	growth (EKVX NSCLC)	growth (SN12C renal)	growth (UO-31 renal)	growth (TK-10 renal)	growth (ACHN renal)	growth (A498 renal)	growth (CCRF-CEM leukemia)	growth (MOLT-4 leukemia)	growth (SR leukemia)	growth (OVCAR-8 ovarian)	growth (OVCAR-5 ovarian)	growth (OVCAR-4 ovarian)	growth (SK-OV-3 ovarian)	growth (IGROV1 ovarian)	growth (OVCAR-3 ovarian)	growth (HS 578T breast)	growth (NCI/ADR-RES ovarian)	growth (RPMI-8226 leukemia)	growth (CAKI-1 renal)
Cn1c(=O)c2nc3c(=O)n(C)c(=O)n(C)c3nc2n(C)c1=O	110% (inactive)	93.9% (inactive)	106% (inactive)	82.1% (inactive)	128% (inactive)	101% (inactive)	126% (inactive)	104% (inactive)	84.9% (inactive)	82.5% (inactive)	108% (inactive)	91.1% (inactive)	108% (inactive)	97% (inactive)	106% (inactive)	107% (inactive)	-27.8% (active)	97% (inactive)		
CC(=O)[C@@]1(O)CC[C@H]2[C@@H]3CC[C@@H]4CC(=O)CC[C@]4(C)[C@H]3[C@@H](O)C[C@@]21C	99.7% (inactive)	88.9% (inactive)	95.4% (inactive)	91.7% (inactive)	97.2% (inactive)	101% (inactive)	88.6% (inactive)	94.1% (inactive)		87.9% (inactive)	101% (inactive)	91.7% (inactive)	111% (inactive)	82.7% (inactive)	103% (inactive)	109% (inactive)	101% (inactive)	103% (inactive)	97.9% (inactive)	
NNC(=O)CCCCl	105% (inactive)	98.6% (inactive)	102% (inactive)		111% (inactive)	114% (inactive)	117% (inactive)	112% (inactive)	120% (inactive)	114% (inactive)	104% (inactive)		106% (inactive)	123% (inactive)	106% (inactive)	104% (inactive)	112% (inactive)	106% (inactive)	114% (inactive)	107% (inactive)
CCOC(=O)c1c[nH][nH]c1=O	94.1% (inactive)	116% (inactive)	104% (inactive)	93.7% (inactive)	111% (inactive)	106% (inactive)	98.5% (inactive)	107% (inactive)	106% (inactive)	109% (inactive)	105% (inactive)	94.8% (inactive)	101% (inactive)	110% (inactive)		112% (inactive)	119% (inactive)	98.4% (inactive)	93% (inactive)	
CC(C)c1ncc([N+](=O)[O-])n1C	127% (inactive)	126% (inactive)	109% (inactive)		114% (inactive)	102% (inactive)		102% (inactive)	104% (inactive)	106% (inactive)	97.5% (inactive)	103% (inactive)	117% (inactive)	112% (inactive)		125% (inactive)	80.1% (inactive)	108% (inactive)	102% (inactive)	94.4% (inactive)
Cc1ccc(S(=O)(=O)Oc2ccc3sc4c(CO)ccc(NCCN(C)C)c4c(=O)c3c2)cc1	-86.6% [100 µM] (active)	-66.7% [100 µM] (active)	-94.1% [100 µM] (active)		-91.1% [100 µM] (active)	-92.7% [100 µM] (active)	-71.6% [100 µM] (active)	-27.9% [100 µM] (active)	-34.6% [100 µM] (active)	-38.8% [100 µM] (active)		-93.2% [100 µM] (active)	-97.9% [100 µM] (active)	-85.1% [100 µM] (active)	-74.1% [100 µM] (active)	-79.3% [100 µM] (active)	-44.2% [100 µM] (active)	-58% [100 µM] (active)		-91% [100 µM] (active)
COc1cccc(N=CNc2cccc(OC)c2)c1	86.3% (inactive)	99.4% (inactive)	101% (inactive)		113% (inactive)	86.2% (inactive)		94.7% (inactive)	90.9% (inactive)	93.6% (inactive)	104% (inactive)	103% (inactive)		103% (inactive)	96.7% (inactive)	102% (inactive)	105% (inactive)	91.4% (inactive)		87.7% (inactive)
ClCC(Cl)[C@@H]1CC2C=CC1C2 (some centres not stated)	112% (inactive)	98.3% (inactive)	102% (inactive)		114% (inactive)	108% (inactive)	80.2% (inactive)		114% (inactive)	112% (inactive)		110% (inactive)	104% (inactive)	111% (inactive)	114% (inactive)	119% (inactive)	108% (inactive)	105% (inactive)	104% (inactive)	100% (inactive)
COc1ccc2c(c1)Nc1ccccc1S2	112% (inactive)	105% (inactive)	107% (inactive)	93% (inactive)	107% (inactive)	114% (inactive)		104% (inactive)	106% (inactive)	118% (inactive)	102% (inactive)	106% (inactive)	91.4% (inactive)	111% (inactive)	103% (inactive)	113% (inactive)		111% (inactive)	95.4% (inactive)	
CC1CN(CCO)CC(C)O1 (configuration not stated)	133% (inactive)	102% (inactive)	93.8% (inactive)		106% (inactive)	107% (inactive)		100% (inactive)	105% (inactive)	103% (inactive)	107% (inactive)	93.1% (inactive)	99.7% (inactive)	96.9% (inactive)	103% (inactive)	106% (inactive)	74.4% (inactive)	106% (inactive)	111% (inactive)	93.5% (inactive)
CCN(Cc1ccc(Cl)c(Cl)c1)c1ccc2nc(N)nc(N)c2c1C	-78% (active)	-56.8% (active)	-75.6% (active)		-84.3% (active)	-95.6% (active)	-78.2% (active)	-5.59% (active)	-59.5% (active)		-59.9% (active)	-100% (active)	-88.2% (active)	-97.6% (active)	-79% (active)	-93.2% (active)	-42.5% (active)	-94.4% (active)	-54% (active)	-67% (active)
